Results taken from the supplement of paper PMC6555819.

Key:
Assay in all cases: PBM binding z-score (relative to random genomic background probes); higher = stronger binding; sequences stand for … in GC…GCGATTGACAGCGTAGAATGAAGG
[1] = test system: PPARg:RXRa DBDmut IVT, anti-RXR (DBD mutation: RXRa K156A/R161A, NR concentration 270 nM, RXRa partner concentration 90 nM)
In short: (§1)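 Scanned fluorescence from custom Agilent 4×180K protein-binding microarrays was regression-normalized. Binding z-scores use random background probes as reference. Ligand-free nuclear receptor dimers were incubated on the arrays for 1 h and detected with antibodies against each partner (one per run).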

[2] = test system: PPARg:RXRa IVT, anti-PPARg (NR concentration 270 nM, RXRa partner concentration 90 nM)
In short: as §1

[3] = test system: PPARg DBDmut:RXRa IVT, anti-PPARg (DBD mutation: PPARg1 K132A/R137A, NR concentration 270 nM, RXRa partner concentration 90 nM)
In short: as §1

[4] = test system: PPARg DBDmut IVT, anti-PPARg (DBD mutation: PPARg1 K132A/R137A, NR concentration 270 nM)
In short: as §1

[5] = test system: PPARg homodimer (NR concentration 180 nM)
In short: as §1

[6] = test system: PXR:RXRa (NR concentration 270 nM, RXRa partner concentration 90 nM)
In short: as §1

[7] = test system: PXR homodimer (NR concentration 270 nM)
In short: as §1

[8] = test system: RARa:RXR (NR concentration 270 nM, RXRa partner concentration 90 nM)
In short: as §1

[9] = test system: RARa homodimer (NR concentration 270 nM)
In short: as §1

[10] = test system: RARb:RXRa (NR concentration 270 nM, RXRa partner concentration 90 nM)
In short: as §1

[11] = test system: RARb homodimer (NR concentration 270 nM)
In short: as §1

[12] = test system: RARg:RXRa (NR concentration 270 nM, RXRa partner concentration 90 nM)
In short: as §1

[13] = test system: RARg homodimer (NR concentration 270 nM)
In short: as §1

[14] = test system: RXRa DBDmut IVT, anti-RXR (DBD mutation: RXRa K156A/R161A, NR concentration 90 nM)
In short: as §1

[15] = test system: RXRa homodimer (NR concentration 180 nM)
In short: as §1

[16] = test system: THRa:RXRa (NR concentration 90 nM, RXRa partner concentration 90 nM)
In short: as §1

[17] = test system: THRa homodimer (NR concentration 90 nM)
In short: as §1

[18] = test system: VDR homodimer (NR concentration 270 nM)
In short: as §1

Sequence | PBM binding z-score [1] | PBM binding z-score [2] | PBM binding z-score [3] | PBM binding z-score [4] | PBM binding z-score [5] | PBM binding z-score [6] | PBM binding z-score [7] | PBM binding z-score [8] | PBM binding z-score [9] | PBM binding z-score [10] | PBM binding z-score [11] | PBM binding z-score [12] | PBM binding z-score [13] | PBM binding z-score [14] | PBM binding z-score [15] | PBM binding z-score [16] | PBM binding z-score [17] | PBM binding z-score [18]
TAGCCTAGGTCAGATCGGGCCAGAATACGCTATA | 0.095 | 1.57 | -0.542 | -0.739 | 0.124 | 0.946 | -0.549 | 1.87 | -0.627 | 2.93 | 1.78 | 2.58 | 2.95 | -0.569 | 1.29 | 4.06 | -0.133 | -0.288
ACTAGCAGGCCTAGTTTGGGTCACTCAAACAAAG | -0.402 | 0.669 | -0.351 | -1.26 | -0.416 | 0.282 | -0.591 | 1.1 | -0.718 | 0.83 | 1.42 | 0.276 | 0.565 | -0.626 | 0.395 | 1.91 | 0.883 | 0.0469
TGAATGAGGTTAAAGATCTGGGAACGTGGCGTCG | 2.25 | 2.86 | 1.17 | -0.223 | 0.811 | 1.19 | -0.0436 | 1.8 | -0.239 | 1.93 | 0.638 | 1.65 | 1.42 | 1.24 | 2.49 | 2.26 | 0.597 | 0.872
CGAACTGGGTCAGAACAGGACAGTGAAGGATGAT | 6.73 | 6.56 | 2.09 | 2.05 | 0.887 | 1.06 | -0.389 | 1.31 | 0.0168 | 2.23 | 1.53 | 1.84 | 2.27 | 0.00591 | 1.26 | 3.55 | -0.0909 | 0.0814
TCTAGTTGGTCAAAAGTCACACACTCGAAATGCG | 2.33 | 2.69 | 0.872 | 1.33 | 2 | 1.02 | 0.426 | 1.64 | 1.24 | 1.35 | 1.01 | 1.34 | 1.06 | 1.33 | 1.55 | 0.553 | 0.457 | 0.578
CCTTACGGGTCACTCCAGGTTGTAGCATCGGAGT | 2.42 | 3.11 | 0.374 | 0.469 | 1.62 | 3.85 | -0.0202 | 3.84 | 0.553 | 3.65 | 2.84 | 4.14 | 3.94 | 1.67 | 4.11 | 4.56 | 0.074 | 1.05
TCTAGTCGGTCACGGAGGTCACACACGACGGGTA | 4.17 | 5.71 | 2.36 | 0.492 | 3.93 | 4.93 | 2.24 | 5.02 | 1.39 | 4.56 | 5.2 | 5.84 | 6.47 | 1.15 | 5.17 | 3.94 | 2.48 | 3.72
TGAATGAGGTTATAAGATCAGGGAACGTTGCAAA | 1.08 | 1.54 | 0.481 | 0.281 | -0.132 | 0.601 | -0.261 | 1.25 | 0.0131 | 1 | 0.0745 | 1.3 | 0.836 | 0.756 | 1.86 | 1.71 | -0.0262 | 0.362
GCGACTGGAGCATCAGCAGGTTACCATAACTTAA | 0.414 | 0.0135 | -1.51 | -0.56 | -0.607 | -0.228 | -0.687 | 0.0402 | -1.07 | -0.26 | -0.0503 | -0.127 | -0.161 | -0.526 | 0.0977 | 0.179 | -0.37 | -0.639
CCGACTGGGGCATAAGGTTCCCATAAGCCAGCCC | 1.82 | 2 | -1.14 | -1.53 | -0.0208 | -0.582 | -0.205 | -0.563 | 0.262 | 0.252 | -0.217 | -0.0298 | -0.0621 | -0.59 | -0.271 | -0.0053 | -0.165 | -0.209
GCTAGTCGGTCAGTAAAAGGTCACACACCGGTCG | 2.63 | 3.74 | 0.159 | 0.0206 | 4.9 | 5.25 | 1.05 | 6.26 | 2.14 | 4.65 | 5.59 | 6.16 | 6.16 | 0.548 | 5.55 | 3.62 | 1.73 | 1.85
CCTTACGGGGCACTGACAGGTTATAGCATTTGGA | 1.49 | 0.641 | -0.296 | -0.753 | 0.227 | -0.0592 | -0.274 | 0.21 | 0.0601 | 1.03 | 0.4 | 0.997 | 0.998 | 0.12 | 0.44 | 0.141 | -0.73 | -0.309
TCATATAGGTAAAGGTGAAAGGCGAACGATATGA | 4.32 | 4.06 | 1.46 | 1.05 | 1.25 | 0.986 | 0.264 | 1.81 | 0.996 | 1.99 | 1.51 | 1.67 | 1.39 | 0.748 | 2.24 | 1.7 | -0.314 | -0.263
CCACACAGGTGAAAGGTAACTCAGTCTGGTACGC | 2.15 | 3.2 | 0.0609 | 0.1 | 1.3 | 1.22 | 0.292 | 1.76 | 0.461 | 1.38 | 1.05 | 1.5 | 0.76 | 0.262 | 2.32 | 1.06 | 0.165 | -0.208
ACTAGCAGGCCAAGTTTGGGTCACTCACACAAAG | 0.874 | 1.38 | -1.02 | 0.437 | 0.553 | 0.973 | 0.229 | 1.62 | -0.272 | 2.06 | 2.45 | 2.62 | 1.68 | 0.307 | 1.08 | 2.56 | 1.24 | 0.348
TTACCAAGGTGAGCTCAGGTCGTTGATCCAACTC | 1.23 | 1.8 | 0.00673 | -0.46 | -0.274 | 3.09 | -0.622 | 0.823 | -0.956 | 1.33 | 1.03 | 0.577 | 0.405 | -0.211 | 0.652 | 4.12 | 1.43 | 0.416
CCAGACAGGTGAAAGGTACCTCAGTCTGGTACGC | 1.66 | 1.96 | -0.554 | -0.542 | 0.247 | 0.109 | -0.251 | 0.49 | -0.2 | 0.786 | 0.251 | 0.666 | 0.394 | -0.333 | 1.32 | 0.325 | -0.329 | -0.438
CAAACTAAGTCACCGGAAGGTCAAAGTCCGCATG | 2.44 | 2.88 | 0.787 | 1.14 | 2.8 | 3.98 | 1.63 | 4.43 | 1.48 | 3.46 | 4.37 | 5.3 | 3 | 1.01 | 3.92 | 3.26 | 1.51 | 2.19
CGTCCAAGCTCAAAGGTCAGTGAAGAGATGACGG | 0.0789 | 1.7 | -0.175 | -0.869 | 3.43 | 3.24 | 0.202 | 4.05 | 1.36 | 4.48 | 4.4 | 4.58 | 5.11 | 0.306 | 4.05 | 2.33 | 0.0443 | 0.215
TGATATAGGTAAACAGGTGAAAGTCCGTAAGTTA | 5.35 | 5.64 | 1.01 | 0.48 | 0.911 | 0.29 | 0.346 | 0.703 | 1.11 | 0.511 | 0.629 | 0.44 | 0.407 | -0.121 | 0.613 | 0.68 | 0.366 | 0.301
GCATATAGGTAATACAAGGTGAGAGTCCGATTGT | 4.28 | 3.14 | 1.33 | 0.73 | 0.397 | 0.114 | 0.184 | 1.59 | 0.608 | 0.335 | 0.849 | 0.265 | 0.368 | 0.552 | 0.4 | 3.98 | 0.807 | 0.0557
TGTCAAAATTCAAAGGTAACGTAAGTATCCACAC | -0.0151 | 1.31 | 0.599 | 1.21 | 0.821 | 0.362 | 0.426 | 1.04 | 0.683 | 0.953 | 0.464 | 0.501 | 0.807 | -0.417 | 0.772 | 1.16 | -0.046 | 0.102
CGTCCAAGGTCAAGGTCCGTGAAAGAGACTCGAA | 3.62 | 3.88 | 0.152 | -0.702 | 2.49 | 3.69 | 0.711 | 4.47 | 0.5 | 5.29 | 4.19 | 6.16 | 6.84 | 3.57 | 5.96 | 3.82 | 2.69 | 2.27
TCATATAGGTAAAAGGTGAAATTCGGTGTGGTAA | 5.31 | 5.24 | 2.68 | 1.94 | 2.68 | 1.62 | 1.11 | 2.81 | 1.72 | 1.89 | 1.8 | 1.8 | 0.738 | 1.92 | 3.04 | 1.77 | 0.523 | 0.37
ACAGACAGGTTATGAAGGTAACTCAGGCTATCAT | 0.3 | 0.659 | 0.714 | 0.581 | 0.432 | 0.377 | 0.271 | 0.863 | 0.217 | 0.899 | 0.833 | 0.914 | 0.793 | 0.197 | 0.932 | 1.51 | 0.368 | 0.373
ATCGCAAGGTCGTGAGGTGAGTATACAGAAAGGC | -0.158 | 1.26 | 0.877 | -0.102 | 0.794 | 1.78 | 0.241 | 2.78 | -0.445 | 2.67 | 2.13 | 2.76 | 2.38 | 1.62 | 3.06 | 3.33 | 2.41 | 1.55
AGTGAAAGTTCATCTAGGTAACGTAAGATATGCT | 0.529 | 3.41 | 1.8 | 1.64 | 2.58 | 4.68 | 6.78 | 3.24 | 1.4 | 4.63 | 3.66 | 5.08 | 5.81 | 4.66 | 4.44 | 3 | 0.263 | 5.43
ATATGTAGGTTATCGGGTCATTAAGTTTGCGCAT | 7.51 | 7.55 | 2.77 | 2.29 | 2.72 | 4.08 | 9.55 | 3.8 | 1.51 | 2.62 | 3.05 | 3.13 | 2.3 | 1.7 | 3.23 | 3.25 | 2.55 | 4.46
ATTGAAAGGTCGACGAGGTGAGTATACACCGTTT | 0.761 | 2.3 | 1.58 | 1.35 | 1.78 | 3.19 | 0.959 | 3.86 | 0.685 | 4.05 | 3.13 | 4.19 | 4.05 | 1.2 | 4.31 | 3.89 | 1.14 | 1.58
